Assay outcomes deposited in PubChem by The Scripps Research Institute Molecular Screening Center.
GPR151 activ – activators of human GPR151, primary screen, cell-based, PathHunter beta-arrestin, luminescence; activation, % at 11.2 µM; PathHunter beta-arrestin GPR151 cells; G-protein coupled receptor 151 (Homo sapiens), Q8TDV0; 650,000 tested, 1% active; in the data active = activation above about 4.9%
Target sequence (Q8TDV0 whole entry, looked up): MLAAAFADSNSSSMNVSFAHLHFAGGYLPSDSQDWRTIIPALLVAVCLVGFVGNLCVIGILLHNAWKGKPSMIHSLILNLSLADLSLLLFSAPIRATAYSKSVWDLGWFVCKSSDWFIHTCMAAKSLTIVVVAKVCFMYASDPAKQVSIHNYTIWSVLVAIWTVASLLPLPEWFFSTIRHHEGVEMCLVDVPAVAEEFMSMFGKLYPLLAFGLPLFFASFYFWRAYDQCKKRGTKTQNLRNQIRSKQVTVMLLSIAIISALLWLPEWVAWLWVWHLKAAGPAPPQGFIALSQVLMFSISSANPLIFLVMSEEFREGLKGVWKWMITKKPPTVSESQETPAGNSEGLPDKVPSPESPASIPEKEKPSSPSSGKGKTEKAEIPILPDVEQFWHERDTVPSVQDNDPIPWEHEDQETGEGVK
FBW7 activator – FBW7 E3 ligase activators, primary screen, biochemical, AlphaScreen, human | AlphaScreen FBW7–phospho-cyclin E peptide binding, activator screen | F-box/WD repeat-containing protein 7 (Homo sapiens), Q969H0 | normalized activity (activation), % at 26.1 µM | 650,000 tested, 0.13% active | AID 1259310, 2017; in the data active = normalized activity above about 1.9%;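 note: purified mutant Fbw7 with reduced substrate affinity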
TEAD-YAP inh – TEAD-YAP interaction inhibition, primary screen, TEAD-YAP interaction inhibitor project, luminescence, HEK-TIYL cells | TEAD-Gal4/YAP UAS-luciferase luminescence | inhibition, % at 9.12 µM | 640,000 tested, 1.4% active | AID 1259422, 2018; in the data active = inhibition above about 32%
MITF inh – MITF inhibitors, primary screen, biochemical, AlphaScreen, human | AlphaScreen MITF homodimerization, bead proximity signal | inhibition, % at 2.6 µM | 650,000 tested, 0.91% active | AID 1259374, 2018; in the data active = inhibition above about 50%
Each line names hits and unclear results; the compound was inactive in the other large screens. In the library only some 3.4% were active in any assay of this set; here they are far more common.

O=C(/C=C/Nc1ccc(Cl)cc1)c1ccccc1	TEAD-YAP inh 35
O=C(NCc1cccnc1)/C(=C/c1ccc(-c2ccc(Br)cc2)o1)S(=O)(=O)c1ccccc1	TEAD-YAP inh 35.4
Oc1ccc(CCNc2nc(Nc3ccccn3)nc3c2ncn3-c2ccsc2)cc1	TEAD-YAP inh 46
Brc1cccc(OCCN2CCNCC2)c1	none
OCCN1CCN(Cc2ccc(OCc3ccccc3)cc2)CC1	none
Cc1ccc(C(=O)Nc2nc3ccc4sc(C)nc4c3s2)cc1	none
O=C(CNC(=O)c1cccc(Br)c1)N/N=C/c1cn[nH]c1-c1ccccc1	none
COC(=O)c1c(C)oc2ccc(NS(=O)(=O)c3cc(C)ccc3C)cc12	none
c1ccc(Nc2nc(N3CCc4ccccc4C3)nc3c2ncn3C2CCCCC2)cc1	TEAD-YAP inh 32
COc1cccc(C(=O)Nn2c(-c3ccc(C(C)(C)C)cc3)nc3ccccc3c2=O)c1	TEAD-YAP inh 41.5
COc1ccc(-n2nc(C(=O)NCc3ccco3)c3ccccc3c2=O)c(OC)c1	none
Cc1ccc2nc(SCC(=O)N3CC(=O)Nc4ccccc43)c(C#N)cc2c1	TEAD-YAP inh 49
O=C(NCc1cccnc1)/C(=C/c1ccc(-c2cccc(Cl)c2)o1)S(=O)(=O)c1ccccc1	TEAD-YAP inh 52.9
Cc1ccc(S(=O)(=O)N/N=C/c2sc3ccccc3c2O)cc1	TEAD-YAP inh 51
c1ccc(-c2nc(NC3CCCCC3)c3ccccc3n2)cc1	none
COCCC(=O)NCC1Cc2cc(-c3ccc(C(C)=O)s3)cc(Cl)c2O1 (centres undefined)	none
CCOC(=O)N1CCN(S(=O)(=O)c2ccc(C(=O)Nc3ccc4nc(C)sc4c3)cc2)CC1	none
Cc1c(C(C)NC(=O)c2cc(COc3cccc4cnccc34)on2)cnn1C (centres undefined)	TEAD-YAP inh 43
COc1cc(C(=O)N/N=C(\C)Cc2ccccc2)cc(OC)c1OC	TEAD-YAP inh 58
O=C(Nc1nc(CN2CCc3ccccc3C2)cs1)c1ccc(F)cc1	TEAD-YAP inh 32
Cc1ccc(-n2nc3c(c2NC(=O)c2cc([N+](=O)[O-])ccc2Cl)CS(=O)(=O)C3)c(C)c1	TEAD-YAP inh 70
CC(=O)c1ccc(N=Cc2c(O)ccc3ccccc23)cc1	none
O=C(N/N=C\c1ccccc1F)c1cnccn1	none
COc1cc(C2C=C(c3cccs3)Nc3ncnn32)cc(OC)c1OC (centres undefined)	TEAD-YAP inh 65
COc1cccc(C(=O)Nc2nc3ccc(-c4cn[nH]c4)cc3s2)c1	none
Cn1nnnc1Sc1nc(CN2CCOCC2)nc2scc(-c3cccs3)c12	TEAD-YAP inh 61
COc1cc(Nc2ccnc(N3CCN(c4ccccn4)CC3)n2)cc(OC)c1OC	TEAD-YAP inh 36
COc1cccc(NC(=O)c2sc(NC(=O)/C=C/c3ccccc3)nc2C)c1	TEAD-YAP inh 55
O=C(Nc1ccc2oc(-c3cc(Br)ccc3Cl)nc2c1)c1ccc([N+](=O)[O-])o1	none
COc1ccc(CCNc2nc(Nc3ccncc3)nc3c2ncn3-c2ccsc2)cc1	TEAD-YAP inh 42.5
O=C(Nc1nncs1)c1ncoc1-c1ccccc1C(F)(F)F	none
Cc1nc2c(ccc3nc(NC(=O)C4=COCCO4)sc32)s1	TEAD-YAP inh 79
Oc1ccc(Cl)c2cccnc12	none
O=C(c1ccc2c(c1)CCO2)N1CCC2(CC1)OCc1cc(Cl)ccc1O2	TEAD-YAP inh 37
CCN(CC)CCCNCC(=O)Nc1nc(C)cs1	TEAD-YAP inh 95
Cc1ccc(S(=O)(=O)n2cnc3cc(C)c(C)cc32)cc1C	TEAD-YAP inh 39
CCN(CC)S(=O)(=O)c1cc(C(=O)Nc2cccc(O)c2)ccc1Cl	TEAD-YAP inh 73
c1ccc(-n2cnc3c(NCc4nc5ccccc5[nH]4)nc(-c4csc5ccccc45)nc32)cc1	FBW7 activator 6.9
COc1ccc(CCNC(=O)C(=O)Nc2ccc(C(C)C)cc2)cc1OC	none
Cc1ccc(NC(=O)c2c(NC(=O)c3ccc(Br)cc3)sc3c2CCCC3)c(C)c1	FBW7 activator 2.1
Cc1ccccc1C1CC(=O)Nc2ccc3ccccc3c21 (centres undefined)	TEAD-YAP inh 38
COc1cc(/C=N/NC(=O)CCN2CCN(C)CC2)c([N+](=O)[O-])cc1OC	none
COCCNc1ccnc2c(-c3cccc(Cl)c3)cnn12	none
O=C1C[C@@H](c2ccccc2)Oc2cc(O)cc(O)c21	none
CCOc1ccc(C(=O)NCCCCCC(=O)O)cc1	none
CC1(C)CC(=O)C2=C(C1)Nc1ccc3ncccc3c1C2c1cn[nH]c1-c1ccc(F)cc1 (centres undefined)	TEAD-YAP inh 35
COc1ccccc1CN(CCCN(C)C)CCCN(C)C	none
Cc1ccc(C(=O)COC(=O)c2ccccc2[N+](=O)[O-])cc1	TEAD-YAP inh 90.3
COc1ccc(-c2nnc3sc(NC(=O)c4ccccc4C)nn23)cc1	none
Cc1[nH]nc2c1C(c1cc3c(cc1[N+](=O)[O-])OCO3)C(C#N)=C(N)O2 (centres undefined)	none
O=S(=O)(NCc1cccnc1)c1ccc(Cc2ccc(S(=O)(=O)NCc3cccnc3)cc2)cc1	TEAD-YAP inh 51
O=C(COc1ccc(Br)cc1)Nc1cccc2c1C(=O)NC2=O	none
c1ccc(Cc2nc3ccc(Nc4nccc(-c5cncc(N6CCOCC6)c5)n4)cc3o2)cc1	none
OCC1CCN(C2CCCN(Cc3ccccc3C(F)(F)F)C2)CC1 (centres undefined)	none
COc1cccc(CNC(=O)Nc2nc3ccc(-c4cn[nH]c4)cc3s2)c1	TEAD-YAP inh 96
COc1ccc(C(=O)[C@@H]2[C@@H](c3cccc(Br)c3)C(C#N)(C#N)[C@H]3C=Cc4ccccc4N23)cc1	TEAD-YAP inh 64
CN(C)c1ccc(-c2cnc3ccc(NCc4ccc5c(c4)OCO5)nn23)cc1	TEAD-YAP inh 55
N[C@H](Cc1cc(F)cc(F)c1)c1nc2ccc(-c3ccncc3)cc2[nH]1	none
CCN(Cc1ccccc1)S(=O)(=O)c1cc(C(=O)Nc2cccc(Cl)c2)ccc1F	TEAD-YAP inh 58
CCOc1ccccc1NC(=O)C(=O)N/N=C/c1cccc(OC)c1	none
CCOC(=O)CN1C(=O)S/C(=C/c2ccc(OCC(N)=O)c(OCC)c2)C1=O	none
O=C(Nc1ccc(Cl)cc1)C1c2cccc[n+]2CC(=O)N1c1ccc(O)cc1 (centres undefined)	none
COc1cc(C)ccc1OCc1cc(C(=O)N2CCCCCC2)no1	none
O=C(NCc1ccco1)c1cc([N+](=O)[O-])ccc1N1CCCCC1	none
Cc1c2oc3c(C)ccc(C(=O)C4CCCCO4)c3nc-2c(C(=O)C2CCCCO2)c(N)c1=O (centres undefined)	TEAD-YAP inh 96
Cc1ccc(NC(=S)N2CCC(N(C)CCN3CCOCC3)CC2)cc1	none
CC(C)(O)C#CCN1CCN(c2ccc([N+](=O)[O-])cc2)CC1	none
CCCc1ccc(-c2ccc(F)c(N3C(=O)c4cccc(F)c4C3=O)c2)nc1	TEAD-YAP inh 62
CC(C)N(CCNc1nc(Nc2ccnn2C)nc2c1ncn2-c1ccsc1)C(C)C	TEAD-YAP inh 35.3
